From PubChem BioAssay
A selection: hits, their analogues and other compounds. The true share with any hit is near 3.8%.
HT1080-NT tox = qHTS for induction of synthetic lethality in tumor cells producing 2HG: qHTS for the HT-1080-NT fibrosarcoma cell line | HT-1080-NT fibrosarcoma viability, CellTiter-Glo ATP luminescence, 48 h | Potency, µM (titrated, usually from 46.1 µM), for the others: at the highest dose activity, negative = less viability, most hits filed as cytotoxic | 1.6% of 360,000 active;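 note: NT is the 2HG producing partner of a matched IDH1 knockdown line; 0% = DMSO-treated cells and -100% = media-only wells without cells; nearly all actives have a fitted effect of over 55% in size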
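HT-1080-NT; 750 cells/well; 5% FBS RPMI; 48 h compound, 37 degrees C; CellTiter-Glo luminescence; curve fitting and curve-class assignment.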
TGFb inhibitor = qHTS for Inhibitors of TGF-b; Potency, µM (doses to about 46.1 µM), without a hit: at the top dose activity, negative = inhibition, hits mostly inhibitors; 1.2% of 410,000 active; AID 588855, 2011; HepG2 CAGA-GFP TGF-b/SMAD3 reporter, GFP fluorescence, 18 h; TGF-beta stimulated, 500 pg/mL final; note: % is set by controls: 0 for no effect and ±100 for the full control effect; nearly all actives have a fitted effect of over 65% in size
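Inhibition was scored as loss of TGF-beta-induced (500 pg/mL final, 18 hours, 37 degrees C) GFP in HEPG2 cells carrying a CAGA-GFP reporter, in DMEM with 1% FBS. Well GFP was summed per cell; Activity was normalised to unstimulated and stimulated DMSO wells, then concentration-response fitting.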
ATXN viability = Viability Counterscreen for Primary qHTS for Inhibitors of ATXN expression; 0.49% of 400,000 active; Potency, µM (doses to about 56.7 µM), actives largely listed as cytotoxic; S2 cells (HEK-293 line with an ATXN2-luciferase reporter) viability, CellTiter-Fluor protease fluorescence, 24 h; note: nearly all actives have a fitted effect of over 40% in size
HepG2 viability = qHTS for Inhibitors of TGF-b: Cytotox Counterscreen. HepG2 CAGA-GFP viability, ATP luminescence, 18 h. Potency, µM (titrated, usually from 46.1 µM), for the others: at the top dose activity change, negative = cytotoxicity, actives largely listed as cytotoxic. 0.76% of 410,000 active. AID 588856, 2011
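HepG2 CAGA-GFP cells (1000/well, DMEM with 1% FBS) received compound, then TGF-beta at 500 pg/mL final, and were incubated 18 hours at 37 degrees C. Viability was read by CellTiter-Glo luminescence. Media-only wells were set as complete cell-killing and DMSO as no toxicity.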
ATXN2 expr inh = Primary qHTS for Inhibitors of ATXN expression. HEK-293 ATXN2-luciferase reporter, luminescence, 24 h. Potency, µM (highest dose often 57 µM), inactives show at the highest dose activity change, negative = inhibition, actives largely listed as inhibitors. 0.72% of 360,000 active; note: % is set by controls: 0 for no effect and ±100 for the full control effect; nearly all actives have a fitted effect of over 55% in size
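qHTS (up to 57 uM final) was run with 24 h compound exposure of reporter cells at 37 °C. Each well was multiplexed: SteadyGlo luminescence measured ATXN2-luciferase expression after a fluorogenic Gly-Phe-AFC viability readout (25 uM final).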
HT1080 IDH1KD tx = qHTS for induction of synthetic lethality in tumor cells producing 2HG: qHTS for the HT-1080-IDH1KD cell line; HT-1080 IDH1 knockdown viability, ATP luminescence, 48 h; 2% of 360,000 active; Potency, µM (doses to about 46.1 µM), without a hit: at the top dose activity, negative = toxicity, usual class: cytotoxic;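 note: 0% = DMSO wells and -100% = cell-free medium wells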
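IDH1KD HT-1080 cells, 750/well, RPMI + 5% FBS; compound pinned after 2 h settling; 48 h, 37 °C; CellTiter-Glo luminescence; % activity normalised to DMSO and no-cell wells; curves fitted, classed by r2 and efficacy.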
* hit, by the source's call; i = inactive; ? = inconclusive; . = no result given; [ ] = dose if it differs, or a comment. Calls come from the whole dose curve; as a rule, active = well fitted curve in the direction sought with a large enough effect; inconclusive = small, poorly fitted or top-dose-only effect, or another doubt; inactive = no such curve, though single readings can be large; an effect the other way counts as inactive or inconclusive. Potency is the fitted concentration of half-maximal effect.

SMILES | HT1080-NT tox | TGFb inhibitor | ATXN viability | HepG2 viability | ATXN2 expr inh | HT1080 IDH1KD tx
CC(C)C[C@H](NC(=O)c1[nH]cnc1C(=O)N[C@H](C)c1ccccc1)C(=O)OC(C)(C)C | ? | ? | . | 16µM* | ? | ?
Cc1onc(-c2ccccc2)c1C(=O)NNC(=S)NC(=O)c1ccc(Cl)cc1Cl | -20% | ? | i | 13µM* | -17% | ?
Oc1cccc(/C=N/N(Cc2ccccc2)c2ccccc2)c1 | ? | ? | i | 13µM* | -9% | 18µM*
Cc1ccc(Cn2c(SCc3ccc(C(=O)N4CCCCCC4)cc3)nc3ccncc32)cc1 | . | 10µM* | ? | -40% | ? | .
CC(O)[C@H]1CN=C(N)N1CCc1cc(C(F)(F)F)cc(C(F)(F)F)c1 (some centres not stated) | -3% | 3% | i | -8% | 8% | 2%
COc1ccccc1/C=C/c1nc2ccccc2n1C(C)C | . | ? | ? | -49% | 17% | .
O=C(NC(=S)NNC(=O)c1cnccn1)c1ccc(Cl)cc1 | -18% | 31% | ? | 6% | ? | ?
O=C(CNc1ccccc1)N/N=C/c1ccc([N+](=O)[O-])cc1 | 2% | -1% | i | 5% | 3% | 9%
COc1cccc(-c2nn(-c3ccc(C)cc3)cc2C(=O)N2CCc3cc(OC)c(OC)cc3C2)c1 | ? | -3% | ? | -3% | -8% | 21µM*
c1cc2c3c(c1)CCC[N+]3(C1CCCCC1)CCC2 | . | -25% | . | -11% | . | .
Nc1nc(=O)n([C@H]2C[C@H](O)[C@@H](CO)O2)cc1F | . | . | . | . | 0.31µM* | .
C=CCC[C@H](Cc1ccc(F)cc1)C(=O)OC[C@@H](Cc1c[nH]c2ccccc12)NC(=O)[C@@H](CC=C)CC(=O)N(CCO)Cc1ccccc1 | ? | ? | 16µM* | -4% | ? | ?
COc1ccc(NC(=O)/C=C/c2cc(Br)ccc2OC)cc1 | -1% | 10% | i | -9% | -16% | 0%
COc1ccc2ccccc2c1CN1CCCC(n2cc(C(=O)N3CCCC3)nn2)C1 (configuration not stated) | . | . | i | . | . | .
Cc1ccc(OCC(=O)Oc2c(C)cccc2C)cc1 | 17% | 3% | i | 0% | -23% | -2%
CCN1/C(=C/c2sc(-c3ccccc3C)c[n+]2C)Sc2ccccc21 | 2.1µM* | 2.5µM* | . | -31% | ? | 2.1µM*
CCS(=O)(=O)c1ncc(Cl)c(C(=O)Nc2c(C(=O)c3ccc(C)cc3)oc3ccccc23)n1 | . | -21% | i | -11% | 12% | .
CCN1/C(=C/C=C/C=C/c2sc3ccccc3[n+]2CC)Sc2ccccc21 | . | 7.1µM* | . | -23% | . | .
COC(=O)c1cccc(OCCCN2CCC(C(O)(c3ccccc3)c3ccccc3)CC2)c1 | ? | . | . | . | -7% | 16µM*
O=C(Nc1cccc(NC(=O)c2cccnc2)c1)c1ccccc1 | 0% | -1% | i | 4% | -7% | 5%
O=C(Nc1cccnc1)c1ccc(Oc2ccccc2)cc1 | ? | 0% | i | -43% | 72% | 26µM*
Cc1ccc(N2C(=O)CSC23C(=O)Nc2ccccc23)cc1F (configuration not stated) | . | 6% | i | 3% | 7% | .
COc1ccc(OC)c(C2C3=C(COC3=O)Nc3cc4c(cc32)OCO4)c1 (configuration not stated) | 0.65µM* | ? | ? | 1% | -13% | 0.52µM*
CCOc1ccc(CCN2C(=S)N([C@@H](Cc3ccc(O)cc3)CN3CCCC3CN3C(=S)NC[C@@H]3Cc3ccc(O)cc3)C[C@@H]2CC(C)C)cc1 (some centres not stated) | -19% | ? | i | 0% | ? | -29%
CC1=Nc2cc(C(=O)NCCCOC(C)C)ccc2Sc2ccc(C)cc21 | 0.73µM* | ? | i | 1% | 8% | 1µM*
SMILES | HT1080-NT tox | TGFb inhibitor | ATXN viability | HepG2 viability | ATXN2 expr inh | HT1080 IDH1KD tx
CCN(CC)C(=O)c1ccc(-c2cccs2)s1 | -4% | -16% | i | -10% | 23% | -2%
Cc1nn(-c2ccccc2)c(C)c1CC(=O)NCC1Cc2cc(-c3cncnc3)ccc2O1 (configuration not stated) | . | . | i | . | . | .
CC1(c2ccccc2)NC(=S)N2C1NC(=S)N2c1ccccc1 (configuration not stated) | -9% | 0% | i | -47% | -6% | -14%
CCc1ccc(-n2c(SCc3ccccc3Cl)nc3[nH]ncc3c2=O)cc1 | . | ? | ? | -99% | ? | .
O=S(=O)(c1cccc(NC(=S)N2CCN(c3ccc(F)cc3)CC2)c1)C(F)F | 2% | ? | ? | -12% | . | -10%
Oc1cccc2c(CC(O)c3c[nH]c4ccccc34)ccnc12 (configuration not stated) | . | ? | . | -3% | . | .
CC1CCN(S(=O)(=O)c2cn(CC(=O)Nc3ccc(F)c(Cl)c3)c(=O)c3ccccc23)CC1 | . | ? | ? | -23% | 84% | .
O=c1cc(CN2CCN(c3ccccc3F)CC2)c2cc3c(cc2o1)CCCC3 | 4% | ? | i | 18µM* | -14% | 18%
O=C(CSc1n[nH]c(-c2ccccn2)n1)Nc1ccc(Cl)cc1 | ? | -21% | i | -1% | 20µM* | ?
COc1ccc(/C=C2\CN(Cc3ccccc3)C/C(=C\c3ccc(OC)c(O)c3)C2=O)cc1O | ? | 5µM* | ? | -64% | 4µM* | 2.3µM*
COc1cc(CNCCNC(=O)c2nonc2N)ccc1OCc1ccc(Cl)cc1 | ? | ? | i | -78% | -17% | 16µM*
O=C(Nc1nccs1)c1ccc(S(=O)(=O)NCc2cccs2)cc1 | ? | ? | i | 10µM* | 17% | -13%
O=C(CN1C2=NCCN2c2ccccc21)C12CC3CC(CC(C3)C1)C2 | 21µM* | 56% | ? | -7% | -16% | -1%[9.24 µM]
COc1ccccc1NC(=S)N1CC(C)(C)C1=O | 1% | 2% | i | 5µM* | 5% | 11%
